Screening results: PubChem BioAssay, National Center for Advancing Translational Sciences (NCATS)
Shown are actives, neighbours in structure and some others; about 4% of the full set was active somewhere.
D1 ag: agonists of human D1 dopamine receptor; P21728; HEK293 T-REx D1 cells, calcium flux, agonist mode; activation, % at 2 µM; 1% of 360,000 active; AID 504660; further: 0% is about no effect
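Agonism was scored from calcium flux recorded over 180 s (1 read/s) after pintool compound addition, following a 10-cycle baseline. Cells were inducible force-coupled HEK293 TREx D1, plated overnight at 30 C and loaded with no-wash calcium dye.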
Glioma ERSR ind: ER stress response induction in glioma; U87-MG GRP78 promoter luciferase reporter, 16 h; 0.02% of 420,000 active; Potency, µM, inactives show at the top dose activation, hits mostly activators; active means well fitted activation curve with a large enough effect; inconclusive means small, poorly fitted or top-dose-only effect; inactive means no such curve, though single readings can be large or run the other way; further: potency means the concentration at half of the fitted maximal effect; series mostly up to about 76 µM; % of control where 0% means no effect; nearly all actives have a fitted effect of over 35% in size
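ERSR induction read as luciferase luminescence (Bright-Glo, 10 min at room temperature) in stably transfected human U87-MG glioma cells exposed to compounds for 16 h, using GRP78 as sensor.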
D1 PAM: human D1 dopamine receptor positive modulation; AID 504651; potentiation, % at 10 µM; 0.036% of 360,000 active; HEK293 TREx D1 cells, calcium flux, dopamine EC20 potentiation; in the data active means potentiation above about 30%; further: 0% is about no effect
D1 antag: blocks dopamine activation of the human D1 receptor | HEK293 TREx D1 cells, calcium flux, dopamine EC80; hits give low values | 3.2% of 360,000 active | activity change, negative = inhibition, % at 10 µM | AID 504652; in the data active means activity change below about -30%; further: on the % scale 0 is the no-effect control and ±100 the full control effect
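HEK293 T-REx cells expressing inducible, force-coupled D1 receptor; no-wash Ca dye, 30–90 min RT. Cmpd → 180 s read at 1 Hz → EC80 DA → 180 s read.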
TRHR agonist: TRH receptor (human) agonism | activation, % at 2 µM | TRHR cells, calcium flux fluo-8, FDSS agonist mode | AID 493084 | P34981 | 0.18% of 360,000 active; further: 0% is about no effect
Target sequence (P34981 whole entry, looked up): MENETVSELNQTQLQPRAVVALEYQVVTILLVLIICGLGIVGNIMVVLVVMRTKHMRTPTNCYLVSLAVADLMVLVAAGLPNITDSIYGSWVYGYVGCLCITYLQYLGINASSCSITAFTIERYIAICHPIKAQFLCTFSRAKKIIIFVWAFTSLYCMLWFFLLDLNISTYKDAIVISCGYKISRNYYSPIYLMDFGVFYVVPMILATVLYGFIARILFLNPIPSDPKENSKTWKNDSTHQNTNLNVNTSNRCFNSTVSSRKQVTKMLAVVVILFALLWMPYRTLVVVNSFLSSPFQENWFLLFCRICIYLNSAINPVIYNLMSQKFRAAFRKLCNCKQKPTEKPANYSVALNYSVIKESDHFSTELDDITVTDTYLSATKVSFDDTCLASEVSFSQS
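In this calcium-flux screen, cells bearing human TRHR are dye-loaded with fluo-8, baselined for 10 cycles, then exposed to library compounds; positive kinetic calcium responses during the agonist phase mark hits, with TRH as control.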
TRHR PAM: allosteric enhancers of human TRH receptor; 0.66% of 360,000 active; enhancement, % at 2 µM; TRHR cells, fluo-8 calcium fluorescence, EC20 TRH enhancement; P34981; in the data active means enhancement above about 30%; further: 0% is about no effect
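TRHR-expressing cells loaded with fluo-8 calcium dye were read kinetically (ex 480/em 530) during compound addition, then stimulated with an EC20 of TRH (10 nM final). Enhancement of the Gq-mediated intracellular calcium response was scored.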
* hit, by the source's call; ? = inconclusive; / = no result given; ! = a repeat was not active. Unless noted, no stated cut-off is given here; in the data, active means activation above about 30%; inactive means the rest.

SMILES	D1 ag	Glioma ERSR ind	D1 PAM	D1 antag	TRHR agonist	TRHR PAM
COc1ccc(N2CC(NC(=O)COc3ccc(F)cc3)CC2=O)cc1OC (stereo not given)	86*	/	3	/	0	-1
CN(CC(=O)Nc1ccc(S(=O)(=O)N2CCCC2)cc1)Cc1c(F)cccc1Cl	11	-2%	-4	-32*	0	-5
Cc1cccc(NS(=O)(=O)c2ccc(C(=O)NCC(c3ccccc3)N(C)C)cc2)c1C (stereo not given)	48*	-6%	-2	1	3	-6
O=C(CCCOc1ccccc1)NN1C(=O)NC2(CCCCC2)C1=O	0	-2%	-6	-43*	0	5
Cc1ccc(OCCNCc2ccccc2)c(C)c1	18	-1%	-5	-2	1	7
CCCCCCCNC(=O)COc1ccc2c(c1)C(=O)CC(C)(C)O2	0	-2%	-3	14	0	6
Clc1cccc(CNc2ncnc3nc[nH]c23)c1	/	1%	/	/	/	/
C=C1C(=O)O[C@@H]2C[C@@H](C)[C@@H]3C=CC(=O)[C@@]3(C)[C@@H](OC(C)=O)[C@H]12	2	-12%	-3	-9	0	-4
COC(=O)c1ccc(CO/N=C/c2ccc(OC)cc2)o1	3	-4%	-4	1	0	-2
Cc1ccc(CNS(=O)(=O)c2ccc3c(c2)NC(=O)CS3)cc1	6	-4%	-3	-34*	-1	8
Cn1c(=O)c(C(=O)COc2ccc(C#N)cc2)c(N)n(Cc2ccccc2)c1=O	59*	-1%	0	-18	10	1
CCCn1ncc(OC)c(Cl)c1=O	-1	-5%	-2	-59*	0	1
O=c1[nH]c(=S)c2[nH]cnc2[nH]1	/	-1%	/	/	/	/
Cc1ccc(C)c(NC2=C(Cl)C(=O)OC2OC(=O)c2ccco2)c1 (stereo not given)	19	-4%	-5	-14	1	0
O=C(Cc1ccc2c(c1)OCCO2)Nc1cc(Cl)ccc1N1CCOCC1	1	-4%	3	13	0	-3
Cc1cccc2c1-c1sc(C(=O)N3CCN(c4ccc(F)cc4)CC3)cc1CO2	1	-2%	-2	10	0	0
COc1ccc(C(=O)Nc2nnc(C)s2)cc1	-1	-5%	4	4	-1	3
Cc1ccc(NC(=O)C2C3CCC(O3)C2C(=O)O)c(Br)c1 (stereo not given)	2	-2%	0	9	0	5
Cc1cccc(NC(=O)c2nc[nH]c2C(=O)N[C@@H](C)C(=O)OCc2ccccc2)c1	2	0%	-4	-33*	0	-10
Cc1cccc(NC(=S)N(CCCN2CCCC2)Cc2cccn2Cc2ccc(Cl)cc2)c1	10	-5%	-14	-16	0	-10
CCOC(=O)c1cnc(Nc2nc3ccccc3o2)nc1CN1CCN(C)CC1	0	-7%	-1	-56*	0	3
Cc1ccsc1C1Cc2c(C(=O)NCc3cccnc3)c(=O)cc(C)n2-c2ccccc2S1 (stereo not given)	/	-3%	/	/	/	/
CCC(=O)c1ccc(OCC(O)CN2CCOCC2)cc1 (stereo not given)	2	4%	1	0	1	-8
CCc1ccc(-c2cc(C(=O)N/N=C/c3ccco3)[nH]n2)cc1	27	2%	3	-67*	0	0
O=C(/C=C/c1ccc(O)c(O)c1)c1ccc(O[C@@H]2O[C@H](CO)[C@@H](O)[C@H](O)[C@H]2O)c(O)c1O	/	-3%	/	/	/	/
SMILES	D1 ag	Glioma ERSR ind	D1 PAM	D1 antag	TRHR agonist	TRHR PAM
COc1cccc(C(CNc2ccc(S(=O)(=O)N3CCN(C)CC3)cc2[N+](=O)[O-])N(C)C)c1 (stereo not given)	8	-1%	-7	-22	0	0
Cc1ccc(-c2nc(=Nc3c(C)cc(C)cc3C)sn2-c2ccccc2)cc1	/	-3%	/	/	/	/
COc1ccc(-c2noc(CCC(=O)NCCCN3CCN(c4ccc(F)cc4)CC3)n2)cc1	35*	-5%	-16	-73*	0	-4
Cc1ccc(C(=O)NC(=S)NNC(=O)c2cccc([N+](=O)[O-])c2)cc1	50*	0%	0	-3	9	6
CCc1ccc2oc(-c3cccc(NC(=O)COc4ccccc4Cl)c3)nc2c1	-1	-3%	-3	8	1	43*
Cc1ccc(C)c(N2CCN(CCCNC(=O)C3COc4ccccc4C3)CC2)c1 (stereo not given)	63*	-3%	0	-26	1	-6
O=C(NCCCn1ccnc1)c1cc(-c2ccc(Cl)cc2)nc2ccccc12	-1	1%	-5	-39*	0	0
CC1=CC(C)[C@H](/C=N/n2c(=O)[nH]c3c([nH]c4ccc(C)cc43)c2=O)C(C)C1 (stereo not given in full)	2	-3%	-4	6	-1	-10
O=C(Nc1ccc2ccccc2c1)c1ccccc1O	22	-12%	-3	-34*	4	-16
CCOC(=O)c1cccc(NC(=O)CSc2ncc3c(n2)-c2ccc(Cl)cc2N(Cc2ccccc2)S3(=O)=O)c1	7	-2%	0	-75*	-1	10
COc1ccc(-c2cc(C(=O)N3CCCC3)c3ccccc3n2)cc1	-1	3%	-2	12	0	-7
CC(=O)c1ccc(C(=O)Nc2ccc3c(c2)C(=O)NC3=O)cc1	0	-1%	-8	-35*	0	-1
CCOC(=O)C1(CCOc2ccccc2)CCN(Cc2ccc(O)c(OC)c2)CC1	16	-4%	4	-24	2	-2
CC(=O)Nc1ccc(S(=O)(=O)N2CCN=C2SCc2ccc(F)cc2)cc1	37*	-5%	-20	-26	-1	-2
O=c1c2cc(Cl)ccc2nc(-c2ccc([N+](=O)[O-])cc2)n1O	3	-1%	-1	-3	-1	-2
O=C(Nc1ccc(Cl)cc1)Nc1cc([N+](=O)[O-])ccc1F	12	0%	-4	-37*	2	-9
O=C(NCC1(N2CCOCC2)CCCC1)c1cnn(-c2nccc(-c3cccs3)n2)c1C1CC1	/	-3%	/	/	/	/
CCOC(=O)c1ccc(NC(=O)c2ccc3c(c2)CCN3S(=O)(=O)c2ccc(Cl)cc2)cc1	6	-2%	-2	-13	3	4
c1ccc(COc2cccc(CNn3cnnc3)c2)cc1	2	-1%	-9	0	-1	2
O=C1c2ccccc2C(=O)N1Cc1ccccn1	2	-3%	-6	-37*	1	2
COc1cccc2cc(-c3nnc(SCC(=O)Nc4ccc(NC(C)=O)cc4)n3C)oc12	1	-3%	-2	-57*	0	-1
Cc1cc(C)nc(Nc2n[nH]c(Cc3ccccc3)n2)n1	1	/	4	5	18	75*
CN(C)S(=O)(=O)n1cc(/C=C(\NC(=O)c2ccccc2F)C(=O)NCCCn2ccnc2)c2ccccc21	3	0%	11	-38*!	1	-14
NNC(=O)c1ccc(N2CCc3ccccc32)c([N+](=O)[O-])c1	1	0%	-2	-33*	0	-4
